Test results taken from PubChem BioAssay AID1347416 (National Center for Advancing Translational Sciences (NCATS), 2020).
About 1,600 (39%) of roughly 4,100 compounds were called active. Inconclusive results (about 25%) are left out. The call rests on the fitted dose curve; in most records, active means well fitted inhibition curve with a large enough effect; inconclusive means small, poorly fitted or top-dose-only effect; inactive means no such curve, though single readings can be large or run the other way. The list shows a part of the results.

Assay: qHTS Validation assay for Inhibitors of Plasmodium falciparum Dd2 growth in vitro; further: nearly all actives have a fitted effect of over 70% in size
Details: P. falciparum Dd2 in RBCs, SYBR Green growth, 72 h; series mostly up to 28.7 µM
From the text: Malaria, a parasitic disease spread to humans through the bite of a Plasmodium infected Anopheles mosquito, continues to be a global health burden affecting millions of people, with an estimated 228 million cases and 405,000 deaths in 2018. Concerns about safety and limitations of current antimalarial treatments strongly emphasize the need to develop new therapeutic options. The scarce number of chemotypes and validated drug targets with efficacy against the liver stage, have hindered development of new antimalarials. To address this, a chemoprophylactic drug discovery effort was conducted through a combined phenotypic high-throughput asexual blood stage and liver stage screen, providing a robust foundation to identify liver-stage active lead chemotypes. Compounds were initially screened against Plasmodium falciparum Dd2 strain parasites using a in vitro SYBRGreen-1 based 72 hr proliferation assay to identify novel chemotypes to advance to liver stage assays. NIH/NCATS Early Translation Branch Assay Submitter (PI): Anton Simeonov Ph.D.
[…] Assay Protocol: PROTOCOL TABLE (as described by Inglese et al., 2007) SEQUENCE No. (e.g., 1, 2, 3, etc.); PARAMETER (e.g., Cells, Incubation, Reagent, etc.); VALUE; DESCRIPTION SEQUENCE, Parameter, Description 1; Reagent; 3 uL complete malaria growth medium, 1536 TC treated Black clear bottom plate 2; Controls; 23 nL positive control artesunate (300 nM final) to column 1; Neutral control DMSO to columns 2-4 3; Compound; 23 nL of compounds in dose response concentration (29 uM to 0.5 nM final) 4; Reagent; 5 uL malaria infected red blood cells (2.5% hematocrit final, 0.3% parasitemia 5; Time; 72 hours at 37C (5% O2, 5% CO2, 90% N2; 95% Rh) 6; Reagent; 2 uL lysis buffer/SYBRGreen-1, 25 sec shake immediately following dispense 7; Time; ~16 hours at 37C (5% O2, 5% CO2, 90% N2; 95% Rh) 8; Detector; EnVision (PerkinElmer) bottom read at 485/14nm excitation and 535/25 nm emission NOTES (numbers refer to sequence above): 1; Complete Malaria Growth Media: 1X RPMI-1640 w/L-glutamine, 5.5g/L Albumax II, 367 uM Hypoxanthine, 25 mM HEPES, 0.25% Sodium Bicarbonate, 35 uM Gentamicin sulfate 2; Controls were added using the Kalypsis Pintool (Wako USA) equipped with 1536 pinhead 3; Compounds were added in a 7-point, titration with a high final concentration of 29 uM by Pintool from seven inter-plate titrations of library plates and two DMSO control plates at the beginning and end (see Yasgar et al., 2008). 4; Red blood cells infected with Plasmodium falciparum Dd2 parasites were used. 6; Lysis buffer: 20 mM Tris-HCl, 10 mM EDTA, 0.16% Saponin, 1.6% Triton-X, 10X SYBR Green. REFERENCE: Inglese J, Shamu CE, Guy RK. 2007. Reporting data from high-throughput screening of small-molecule libraries. Nat Chem Biol. doi:10.1038/nchembio0807-438 Yasgar A, Shinn P, Jadhav A, Auld D, Michael S, Zheng W, Austin CP, Inglese J, Simeonov A. 2008. Compound Management for Quantitative High-Throughput Screening. J Lab Autom 13:79-89. doi:10.1016/j.jala.2007.12.004
Potency means the concentration at half of the fitted maximal effect.

Potency, active:
Oc1ccccc1CN[C@H]1[C@H](O)[C@@H](N2CCC(Cc3ccccc3)CC2)[C@@H]2OC[C@H]1O2 3.44 µM
CN1C(=O)C2(c3ccccc31)N(C)CC(c1ccccc1)C21SC(=S)N(Cc2ccco2)C1=O (stereo unspecified) 13.3 µM
Cc1c(O)c(CN2CCCC2)cc2c1oc(=O)c1ccccc12 2.66 µM
Cc1cccc(Oc2nc(-c3ccccn3)nc3ccccc23)c1 7.5 µM
CCOc1ccc(Nc2nc(NCC3CCCO3)c3ccccc3n2)cc1 (stereo unspecified) 1.88 µM
CC(=O)C1=C(c2ccc(Cl)cc2)N(C(C)=O)n2c(nnc2C2CCCCC2)S1 4.73 µM
Cc1ccccc1N(C(=O)c1snc(C(N)=O)c1N)C(C(=O)NCC1CCCO1)c1ccc(N(C)C)cc1 (stereo unspecified) 7.5 µM
CCOC(=O)C(C)/C(C)=N/NC(N)=S (stereo unspecified) 2.66 µM
COc1cccc(CC(=O)N2CCCn3nc(C)c(-c4ccccc4OCc4ccccc4)c32)c1 9.44 µM
CCOC(=O)c1c(-c2ccccc2)oc2ccc(O)c(CN3CCCC3)c12 0.596 µM
COc1ccccc1Nc1cnc2ccc(-c3ccc(OC)c(OC)c3)nn12 1.53 µM
c1ccc(Cn2c(Sc3nnnn3-c3ccccc3)nnc2-c2ccccc2)cc1 7.5 µM
CCC(C)(C)n1nnnc1C(c1ccccc1OC)N1CCN(C(=O)c2ccco2)CC1 (stereo unspecified) 15 µM
COc1cccc(NC(=O)CN(C)C(=O)c2oc3c(ccc4ccccc43)c2C)c1 0.75 µM
CCOC(=O)c1c(S(=O)(=O)N2CCCC(C(=O)N3CCN(c4cccc(C)c4C)CC3)C2)c(C)n(C)c1C (stereo unspecified) 1.06 µM
CCOC(=O)c1nnn(-c2nonc2-n2cccc2)c1CN1CCC(C(=O)OCC)CC1 4.73 µM
O=c1c2ccccc2c(C=Nc2cccc(S(=O)(=O)NC3=NCCCCC3)c2)c(O)n1Cc1ccccc1 13.3 µM
CCOC(=O)c1c(C)oc2nc(C)nc(Nc3ccc(CC)cc3)c12 7.5 µM
Cc1ccc(Cl)cc1N1CCN(C(=O)c2ccc3c(c2)N(Cc2ccccc2F)C(=O)c2ccccc2S3(=O)=O)CC1 5.31 µM
Cc1ccc(CNCC(O)(c2ccccc2)c2ccc(Cl)cc2)cc1 (stereo unspecified) 2.99 µM
CCOC(=O)c1c(C)n(-c2ccc(F)cc2)c2ccc(O)cc12 6.68 µM
O=C(Nc1ccc(C2=NCCN2)cc1)c1ccc(C(=O)Nc2ccc(C3=NCCN3)cc2)c(Cl)c1 0.473 µM
COc1cccc(C2C3=C(N=c4s/c(=C\c5ccccc5O)c(=O)n42)c2ccccc2CC3)c1OC (stereo unspecified) 2.99 µM
Cc1nc(CN2C(=O)OC3(CCN(C(=O)c4ccc(Oc5ccccc5)cc4)CC3)C2(C)c2ccccc2)cs1 (stereo unspecified) 13.3 µM
O[C@]1(c2ccccc2)CCN(Cc2ccncc2)C[C@H]1N1CCCC1 9.44 µM
CCN(CC)CCn1c(=N)n(CC(=O)c2ccc(Br)s2)c2ccccc21 5.31 µM
COc1cccc(C2C(C(=O)Nc3ccc(C)cc3C)=C(C)Nc3c(C(=O)Nc4ccccc4)cnn32)c1 (stereo unspecified) 2.11 µM
O=C(Nc1sc2c(c1C(=O)NCc1ccco1)CCCC2)c1cc(=O)c2ccccc2o1 10.6 µM
Cc1ccc(N(Cc2cccs2)C(=O)C(C)Oc2ccc(Cl)c(C)c2)cc1 (stereo unspecified) 7.5 µM
CNc1cc(C)nc(-n2nc(C)cc2C)n1 8.41 µM
O=C(NC(c1ccc(Cl)cc1)c1cc(Cl)c2cccnc2c1O)c1cccnc1 (stereo unspecified) 5.96 µM
COc1ccc2c(CNCc3ccccc3OC)c(C(=O)O)n(Cc3ccc(F)cc3Cl)c2c1 15 µM
Cc1cn2nc(C(=O)Nc3ccc(N(C)C)cc3)cc2c(N(C)Cc2ccccc2)n1 15 µM
c1ccc(Nc2nc(NCc3ccco3)c3ccccc3n2)cc1 1.68 µM
CCN(CC)S(=O)(=O)c1ccc(N2CCCCC2)c(NC(=O)C2=COCCO2)c1 6.68 µM
Cc1nn2c(c1-c1ccccc1Oc1ccccc1)N(Cc1ccccc1O)CCC2 4.85 µM
COc1ccc(CN2C(=O)COC[C@@H]2[C@H](O)c2ccc(NC(=O)c3ccc(C(C)(C)C)cc3)cc2)cc1 2.11 µM
CCOc1ccccc1NC(=O)Nc1ccc2nc(N3CCN(C)CC3)cc(C)c2c1 1.33 µM
COc1ccc(Nc2c(-c3cc(Br)ccc3O)nc3ncccn23)cc1OC 4.73 µM
CN1CCN(C(=O)C2(N(C)CCc3ccccc3)Cc3ccccc3C2)CC1 2.66 µM
CN(C)CCNC(=O)c1nc2nc(-c3ccccc3)c(-c3cccc(F)c3)cc2n1C 19.3 µM
O[C@H]1[C@H](NCC2CCCCC2)[C@H]2CO[C@H](O2)[C@@H]1N1CCC(Cc2ccccc2)CC1 1.37 µM
NCCc1cccc(CN2CCCC(COc3ccccc3F)C2)c1 (stereo unspecified) 2.66 µM
Cc1noc(C)c1-c1cc2cc(CN(C)C)oc2c(Nc2cccnc2)n1 12.2 µM
Oc1cc2c(cc1CN1CCN(c3cccc(C(F)(F)F)c3)CC1)CCC2 0.944 µM
CCCCn1cc(C(=O)c2cc(Br)ccc2O)cc(C#N)c1=O 13.3 µM
COc1cccc(/C(C#N)=C/c2c(-c3ccc(Cl)cc3)nc3c(C)cccn23)c1 5.96 µM
COc1ccc(CCNC(=O)CCc2c(C)nc3c(c(C)nn3-c3ccc(C)c(C)c3)c2C)cc1OC 0.668 µM
CCCOc1ccc(-c2nonc2NC(=O)c2cc(OC)c(OC)c(OC)c2)cc1OCCC 5.96 µM

Potency, inactive:
CCN(CC)C(=O)[C@@H](C)C1CC[C@@]2(C)CC[C@H](NC(=O)COc3ccccc3)[C@@H](C)[C@@H]2[C@H]1O (stereo partly specified)
CCOC(=O)c1ccc(NC(=O)Cn2c(-c3cnccn3)nc(C)c(CCO)c2=O)cc1
CC(C)(C)c1ccc(C(=O)N2CCN(Cc3cc(=O)n4nc(-c5ccccc5F)sc4n3)CC2)cc1
CCOc1cccc(C2Nc3ccccc3-c3cc(C)nn32)c1O (stereo unspecified)
COCCN1C(=O)CCc2cc(NC(=O)c3ccc4c(c3)OCO4)ccc21
Cc1ccc(Cl)cc1NC(=O)CCn1cnc2ccccc2c1=O
Cc1cc(C)n2nc(C(=O)N3CCN4C(=O)CN(C)C(=O)C4C3)cc2n1 (stereo unspecified)
CCc1cccc(NC(=O)C(Cc2ccccc2)NS(=O)(=O)c2ccc3c(c2)oc(=O)n3C)c1 (stereo unspecified)
CCN(CC)CCNC(=O)c1cn(CC)c2ccc(S(=O)(=O)N3CCOCC3)cc2c1=O
Cc1ccccc1NC(=O)c1c(NC(=O)c2cccs2)sc2c1CCC(C)C2 (stereo unspecified)
CCCN1CCN(C(=O)c2cc3c(s2)CCN(C(=O)c2ccc(F)cc2)C3)CC1
COc1cccc(OC)c1CN1CCC2(CC1)CC(O)CCO2 (stereo unspecified)
CCNc1nc2c(c(=O)n(C)c(=O)n2C)n1Cc1ccc(F)cc1
COc1cc2c(cc1OC)CN(c1ccc3ccccc3n1)CC2
Cc1cccc(-c2nnc(SCC(=O)NC3CC3)n2C)c1
COC(=O)CNC(=O)N1CCCCC1c1nc(CCOc2cccc(C)c2)no1 (stereo unspecified)
Cc1ccc(C(=O)NCCc2noc(C3CC3)n2)cc1C
CN1C[C@@H](NC(=O)CC(C)(C)C)C[C@H]1c1nc(-c2ccc(OC(F)(F)F)cc2)no1
COc1cccc(CN2CCC3(CC2)Cc2ccccc2NC3=O)c1
CN1CCCCC(CC(=O)NCCc2ccccc2)C1=O (stereo unspecified)
COc1ccc(C(=O)N2CCC(n3cc(-c4nc(-c5ccccc5)no4)nn3)C2)cc1 (stereo unspecified)
O=C(N[C@H]1CCN2C(=O)c3ccccc3NC(=O)[C@@H]2C1)c1cccs1
CCOC(=O)c1cc(Sc2ccccc2N)cc(C(=O)OCC)n1
CC(=O)c1ccc(NC(=O)c2noc3c2CCC3)cc1
CN(C)S(=O)(=O)c1ccc(N2CCCC2)c(C(=O)NC(c2ccccc2)c2ccccc2)c1
Cc1noc(-c2cccc(OC3CN(S(=O)(=O)c4cn(C)cn4)C3)c2)n1
Cc1ccc(-n2cc(-c3ccccc3)nc2S(=O)(=O)CC(=O)Nc2ccc(F)cc2)cc1
O=C([C@@H]1C[C@H](F)CN1C(=O)Nc1cccc(Cl)c1)N1CCCCC1
CCCc1noc(-c2cn(C3CCN(C(=O)c4ccc(OC)cc4C)CC3)nn2)n1
CN(C)c1ccc(C(=O)N[C@H]2CO[C@H]3[C@@H]2OC[C@@H]3n2cc(COc3ccccc3)nn2)cc1
O=C1Nc2ccccc2CC12CCCCN2Cc1ccc(C(F)(F)F)cc1 (stereo unspecified)
COc1ccc(CN2CCC3(CC2)CC(O)CCO3)c(OC)c1 (stereo unspecified)
COCC(=O)Nc1ccc2c(c1)OCC(=O)N2Cc1ccc(C)cc1
CN1CCN(c2cc(=O)c3ccnc(N4CCOCC4)c3o2)CC1
COc1ccccc1CC(=O)N1CCC2(CC1)N=C(c1cccc(Br)c1)NO2
CNCC(=O)N1CCC2(CC1)CN(Cc1ccccc1)CC2CO (stereo unspecified)
Cc1ccc(C(=O)N2CCCN(c3cc(-c4ccc(Br)cc4)[nH]n3)CC2)cn1
CC(C(=O)N1CCc2ccccc21)N1CCc2ccccc2C1 (stereo unspecified)
Cc1cccc(N(C)S(=O)(=O)c2nnc(NC(=O)C(C)Oc3ccccc3)s2)c1 (stereo unspecified)
CCCn1ccc2sc(C)c(C(=O)O)c2c1=O
Cc1ncc(CO)c(/C=N/NC(=O)c2ccc(O)cc2)c1O
Cc1ccc(NC(=O)CCS(=O)(=O)c2ccc(Br)cc2)c(C)c1
